We go through 28 compounds from PubChem BioAssay (NCATS).

The structures appear in SMILES notation. Unmarked numbers belong to inactive results. Records with an inconclusive call do not appear. Active and inactive are the calls of the source. Calls follow the shape of the dose curve; as a rule, active = well fitted curve in the direction sought with a large enough effect; inconclusive = small, poorly fitted or top-dose-only effect, or another doubt; inactive = no such curve, though single readings can be large; an effect the other way counts as inactive or inconclusive.

A short description of experiment [1]: qHTS for Inhibitors of Plasmodium falciparum (DD2) proliferation (AID 504314).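 Also: parasite DNA measured by SYBR Green fluorescence after red cell lysis; plate controls were DMSO vehicle for no effect and artemisinin wells for full effect.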 The method, boiled down: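 SYBR Green growth assay: 72 h compound exposure of infected red cells (2.5% hematocrit, 0.3% parasitemia), then lysis and overnight dye staining, fluorescence 485/535 nm. Values scaled between DMSO and 0.29 uM artemisinin controls.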
In general terms: Quantitative high-throughput screening tests each substance at several concentrations.

The nature of experiment [2]: qHTS for Inhibitors of Plasmodium falciparum (7G8) proliferation (AID 504316). Also: nearly all actives have a fitted effect of over 65% in size. Also: potency is read from the fitted curve at half-maximal effect. An outline of the steps: (§1)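 Parasite growth measured as SYBR Green DNA fluorescence (ex 485, em 535 nm) after overnight lysis following 72 h culture at 37 °C, 0.3% parasitemia, 2.5% hematocrit. Values normalized against DMSO and 0.29 uM artemisinin controls, with plate-stack correction.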
Experiment [3] is described as follows: qHTS for Inhibitors of Plasmodium falciparum (HB3) proliferation (AID 504318). Also: nearly all actives have a fitted effect of over 60% in size. Also: potency is read from the fitted curve at half-maximal effect. An outline of the steps:
as §1

Experiment [4] can be described thus: qHTS for Inhibitors of Plasmodium falciparum (CP250) proliferation (AID 504320). Also: potency is read from the fitted curve at half-maximal effect. An outline of the steps: as §1
In experiment [5] the target is Cytochrome P450 2C9 (Homo sapiens) (UniProt P11712). The experiment can be described thus: qHTS Assay for Inhibitors and Substrates of Cytochrome P450 2C9 (AID 883). Also: % is scaled to controls: 0 for no effect and ±100 for the full control effect; nearly all actives have a fitted effect of over 60% in size. The method, boiled down:
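Inhibition of CYP2C9 is scored as loss of luminescence, with 57uM sulphaphenazole defining 100% inhibition. Substrate Luciferin-H is used at 100uM, equal to its KM; enzyme at 10nM in 25mM KPO4, 60 min at 37C with NADPH regeneration.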

Experiment [6] deals with Cytochrome P450 3A4 (Homo sapiens) (UniProt P08684). Description: qHTS Assay for Inhibitors and Substrates of Cytochrome P450 3A4 (AID 884). Also: potency is read from the fitted curve at half-maximal effect; nearly all actives have a fitted effect of over 50% in size. An outline of the steps:
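Luminescent readout of luciferin produced by CYP3A4 (20 nM) dealkylation of Luciferin-PPXE, 25 uM (its KM). NADPH-driven reaction ran 60 min at RT after 10 min compound preincubation; data scaled to 57 uM ketoconazole as 100% inhibition.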

The target is the same in experiment [7]. Description: qHTS Assay for Activators of Cytochrome P450 3A4 (AID 885). Also: nearly all actives have a fitted effect of over 65% in size. An outline of the steps:
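Luminescent readout of luciferin formed from 25 uM Luciferin-PPXE (KM level) by 20 nM CYP3A4 in 200 mM KPO4, with 60 min NADPH-driven reaction at room temperature after 10 min compound exposure. Ketoconazole (57 uM) defined 100% inhibition.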

Experiment [8] concerns the target Cytochrome P450 2D6 (Homo sapiens) (UniProt P10635). Description: qHTS Assay for Inhibitors and Substrates of Cytochrome P450 2D6 (AID 891).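 Also: luciferin methyl ether substrate demethylated by CYP2D6 with NADPH regeneration; % is scaled to controls: 0 for no effect and ±100 for the full control effect; nearly all actives have a fitted effect of over 60% in size.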 An outline of the steps:
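Luminescent read-out of luciferin formed by 5 nM human CYP2D6 demethylating 30 uM Luciferin-ME EGE (Km level) over 60 min at room temperature after NADPH regeneration addition. Data normalized to full inhibition by 1.43 uM quinidine.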

A short description of experiment [9]: qHTS for Inhibitors of Plasmodium falciparum (GB4) proliferation (AID 504315). Also: nearly all actives have a fitted effect of over 50% in size. Also: potency is read from the fitted curve at half-maximal effect. The method, boiled down:
as §1

Cytochrome P450 3A4 (Homo sapiens), sequence (P08684 whole entry, looked up): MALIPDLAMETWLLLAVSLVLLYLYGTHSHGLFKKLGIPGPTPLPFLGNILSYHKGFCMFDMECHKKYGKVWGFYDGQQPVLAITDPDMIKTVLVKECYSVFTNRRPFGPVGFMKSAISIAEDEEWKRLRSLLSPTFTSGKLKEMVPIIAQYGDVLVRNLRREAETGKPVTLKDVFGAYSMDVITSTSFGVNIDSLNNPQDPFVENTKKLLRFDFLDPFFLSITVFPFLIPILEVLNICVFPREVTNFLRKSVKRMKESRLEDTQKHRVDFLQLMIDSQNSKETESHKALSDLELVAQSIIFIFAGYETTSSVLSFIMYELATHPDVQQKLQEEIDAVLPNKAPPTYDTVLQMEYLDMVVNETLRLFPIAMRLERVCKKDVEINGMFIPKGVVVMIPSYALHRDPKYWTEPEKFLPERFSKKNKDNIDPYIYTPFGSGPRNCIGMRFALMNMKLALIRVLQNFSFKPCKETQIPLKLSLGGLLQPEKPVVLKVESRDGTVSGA
Cytochrome P450 2C9 (Homo sapiens), sequence (P11712 whole entry, looked up): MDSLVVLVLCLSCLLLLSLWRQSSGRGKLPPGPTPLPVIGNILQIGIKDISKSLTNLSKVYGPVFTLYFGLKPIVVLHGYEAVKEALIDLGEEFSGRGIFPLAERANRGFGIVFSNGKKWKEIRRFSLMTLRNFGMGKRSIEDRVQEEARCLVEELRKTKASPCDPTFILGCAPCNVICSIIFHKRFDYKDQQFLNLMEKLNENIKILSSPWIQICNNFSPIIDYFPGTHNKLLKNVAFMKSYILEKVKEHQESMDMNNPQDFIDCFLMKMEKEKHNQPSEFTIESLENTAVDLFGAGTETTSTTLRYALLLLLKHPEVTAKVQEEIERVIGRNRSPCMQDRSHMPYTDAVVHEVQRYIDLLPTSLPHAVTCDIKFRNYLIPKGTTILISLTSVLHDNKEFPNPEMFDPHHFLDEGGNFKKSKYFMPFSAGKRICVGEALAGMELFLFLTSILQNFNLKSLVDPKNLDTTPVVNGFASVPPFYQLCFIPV
Cytochrome P450 2D6 (Homo sapiens), sequence (P10635 whole entry, looked up): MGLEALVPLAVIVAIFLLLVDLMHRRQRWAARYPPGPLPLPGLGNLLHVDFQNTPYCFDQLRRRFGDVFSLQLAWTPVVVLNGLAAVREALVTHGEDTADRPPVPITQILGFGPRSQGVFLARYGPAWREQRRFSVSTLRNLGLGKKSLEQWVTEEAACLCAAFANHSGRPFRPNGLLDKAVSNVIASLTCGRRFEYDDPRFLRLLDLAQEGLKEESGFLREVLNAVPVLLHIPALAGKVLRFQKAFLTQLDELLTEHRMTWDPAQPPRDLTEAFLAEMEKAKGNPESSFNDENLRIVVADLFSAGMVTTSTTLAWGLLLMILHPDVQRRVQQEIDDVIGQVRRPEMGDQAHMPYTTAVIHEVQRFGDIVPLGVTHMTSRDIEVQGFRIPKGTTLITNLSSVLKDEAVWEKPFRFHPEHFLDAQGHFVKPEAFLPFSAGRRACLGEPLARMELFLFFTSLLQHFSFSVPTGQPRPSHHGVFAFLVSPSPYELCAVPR

Turning to `CC1(OC(=O)CCc2ccccc2)C(=O)C=C2C=C(c3ccc(C#N)cc3)N(c3ccccc3)C=C2C1=O` (stereo not given), the Potency result in experiment [1], in experiment [2], in [3] and in experiment [4] was “inactive” throughout.
Turning to `CC1(OC(=O)C2CCCC2)C(=O)C=C2C=C(c3ccsc3)N(c3ccccc3)C=C2C1=O` (stereo not given), the Potency entry in experiment [1], in [2], in [3] and in [4] was “inactive” each time.
Consider `CCOC(=O)CN1C(=O)N[C@@H](c2cccc(C(F)(F)F)c2)[C@@H](C(=O)OC)[C@H]1C`, for which the Potency entry in experiment [1], in [2], in experiment [3] and in [4] was “inactive” each time.
For the compound `CCCCC1=CC2=CC(=O)C(C)(OC(=O)CC)C(=O)C2=CN1Cc1ccc2c(c1)OCO2` (stereo not given), the Potency entry in experiment [1], in experiment [2], in experiment [3] and in [4] was “inactive” each time.
On to `COC(=O)[C@@H]1[C@@H](C)N(Cc2ccccc2)C(=O)N[C@H]1c1cccc(C(F)(F)F)c1`, for which the Potency entry in experiment [1], in experiment [2], in experiment [3] and in experiment [4] was “inactive” each time.
`COC(=O)[C@@H](NC(=O)N1CCc2nc(COc3ccccc3)c3c(c2C1)CO[C@@H](C)C3)C(C)C`: the Potency entry in experiment [1] and in experiment [4] was “inactive” throughout. Moreover, the Potency in experiment [2] is 1690 nM (active).
On to `COC(=O)CCC(=O)OC1(C)C(=O)C=C2C=C(C3CC3)N(CC3CC3)C=C2C1=O` (stereo not given), for which the Potency entry in experiment [1] and in experiment [3] was “inactive” each time.
In the case of `CCN1C(=O)N(S(=O)(=O)c2ccc(C)cc2)[C@@H](c2ccccc2)C(C(=O)OC)=C1C`, the Potency entry in experiment [1], in experiment [2] and in [4] was “inactive” in each case.
As for `COCCN1C=C2C(=O)C(C)(OC(=O)CCc3ccccc3)C(=O)C=C2C=C1c1ccc(C#N)cc1` (stereo not given), the Potency result in [1], in experiment [2] and in experiment [4] was “inactive” in each case.
Turning to `CCOC(=O)CCCNC(=O)N1CCc2nc(COc3ccccc3)c3c(c2C1)CO[C@@H](C)C3`, the Potency result in experiment [1] and in [4] was “inactive” each time. Further, the Potency in experiment [2] was 1510 nM (active).
For the compound `COC(=O)C(C(=O)OC)C1c2ccccc2C=C(C)N1C(=O)OC` (stereo not given), the Potency entry in [1], in experiment [2], in experiment [3] and in experiment [4] was “inactive” each time.
For the compound `CCCCCCC(=O)Cc1cc(OC)c(OC)cc1C=C(C(=O)OCC)C(=O)OCC`, the Potency entry in experiment [5], in experiment [8], in experiment [1], in [2], in [3] and in experiment [4] was “inactive” each time. Moreover, the Potency in experiment [6] is 3160 nM (active). The activity change, positive = activation in [7] is -90.7% [at 11.4 µM].
For the compound `COC(=O)N1C(/C=C/C=C/c2ccc(OC)cc2)=Cc2ccccc2C1CC(C)=O` (stereo not given), the Potency entry in [1] and in experiment [4] was “inactive” throughout. In addition, in experiment [2], the Potency is 1510 nM (active).
In the case of `COCCN1C=C2C(=O)C(C)(OC(=O)CCC(=O)OC)C(=O)C=C2C=C1C1CC1` (stereo not given), the Potency entry in experiment [1] and in experiment [3] was “inactive” throughout.
As for `CCOC(=O)NN=C1C[C@@H](O)[C@@H](O)[C@@H]2[C@H]3C(=O)N(CC)C(=O)[C@@H]3CC[C@@H]12`, the Potency result in [1], in experiment [2] and in experiment [4] was “inactive” throughout.
As to `COC(=O)C1=C(C(=O)OC)[C@@H]2Nc3ccccc3[C@@]23C[C@@H](C(=O)OC)N=C3N1`, the Potency entry in experiment [1], in experiment [2], in experiment [3] and in [4] was “inactive” each time.
On to `CCCCC1=CC2=CC(=O)C(C)(OC(=O)CC)C(=O)C2=CN1CCCCO` (stereo not given), for which the Potency entry in experiment [1], in experiment [2], in experiment [3] and in experiment [4] was “inactive” throughout.
Turning to `CCCCn1c(C)cc2c(c1=O)[C@H]1O[C@](c3ccsc3)(Cc3ccccc31)O2`, the Potency result in [1] and in [4] was “inactive” throughout. Besides, the Potency in experiment [2] is 1690 nM (active).
For `C=CCN1C=C2C(=O)C(C)(OC(=O)CC)C(=O)C=C2C=C1CCCC` (stereo not given), the Potency result in [1], in [2] and in experiment [4] was “inactive” in each case.
`CC#CCN1c2ccccc2[C@]23C[C@@H](C(=O)OC)N(C(=O)c4cccs4)C2=NC(C(=O)OC)=C(C(=O)OC)[C@H]13`: the Potency result in experiment [1], in experiment [2], in [3] and in [4] was “inactive” each time.
As to `CCOC(=O)CN1C(=O)N[C@@H](CCc2ccccc2)[C@H](C(C)=O)[C@H]1C`, the Potency result in experiment [1], in experiment [2] and in experiment [4] was “inactive” each time.
With `CCC(=O)N1C2=C(c3ccccc3[C@@H]1CC(=O)Nc1ccc3ccccc3c1)[C@@H]1C(=O)N(c3ccccc3)C(=O)[C@@H]1[C@H](C)C2`, the Potency entry in [1] and in [4] was “inactive” each time. The Potency in experiment [2] was 1900 nM (active).
Consider `CCOC(=O)CN1C(=O)N[C@@H](c2cccc(C(F)(F)F)c2)C(C(=O)OC)=C1C`, for which the Potency result in experiment [9], in experiment [2], in [3] and in [4] was “inactive” in each case.
With `CCCCCCCC1=Cc2ccccc2C(C(C(C)=O)C(=O)OC)N1C(=O)OC` (stereo not given), the Potency entry in experiment [1] and in experiment [4] was “inactive” throughout.
As to `C#CCCOC(=O)N1C2=NC(C(=O)OC)=C(C(=O)OC)[C@@H]3N(CC#CC)c4ccccc4[C@]23C[C@H]1C(=O)OC`, the Potency entry in experiment [1], in experiment [3] and in experiment [4] was “inactive” each time.
`COC(=O)C1=C(C(=O)OC)[C@@H]2N(Cc3ccccc3)c3ccccc3[C@@]23C[C@@H](C(=O)OC)N(S(=O)(=O)c2ccc(C(F)(F)F)cc2)C3=N1`: the Potency in [9] is 536 nM (active); in experiment [2] it was 478 nM (active); in experiment [3], 478 nM (active); in [4], 536 nM (active).
Take `COc1cccc(CC(=O)N2CCc3nc(-c4ccc(OC)cc4C)c4c(c3C2)CO[C@@H](c2ccccc2)C4)c1`: the Potency result in experiment [1] and in experiment [4] was “inactive” in each case.
For `CCCCS(=O)(=O)N1CCc2nc(-c3ccc(OC)cc3C)c3c(c2C1)CO[C@@H](c1ccccc1)C3`, the Potency result in experiment [1] and in experiment [4] was “inactive” each time.
